A selection: hits, their analogues and other compounds. The true share with any hit is near 3.4%.
Mcl-1 Bim block: disrupts Bim peptide binding to human Mcl-1 | Bead-based flow cytometry, Bim peptide-Mcl-1 binding | inhibition, % at 10 µM | actives 0.1% (n = 190,000); in the data active means inhibition above about 40%
Target sequence (Q07820 whole entry, looked up): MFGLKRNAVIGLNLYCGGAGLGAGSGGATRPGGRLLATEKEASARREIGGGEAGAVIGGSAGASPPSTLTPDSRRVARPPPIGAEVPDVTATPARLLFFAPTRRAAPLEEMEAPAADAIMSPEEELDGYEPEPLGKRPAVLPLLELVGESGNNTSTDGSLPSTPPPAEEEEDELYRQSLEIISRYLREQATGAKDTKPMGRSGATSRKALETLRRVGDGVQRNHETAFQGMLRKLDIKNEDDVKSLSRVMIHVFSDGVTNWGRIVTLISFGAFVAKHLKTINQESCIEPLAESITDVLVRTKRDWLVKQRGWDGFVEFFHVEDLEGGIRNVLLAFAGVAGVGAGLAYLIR
p47phox inh: p47phox (human) inhibition. actives 0.53% (n = 220,000). inhibition, % at 24.7 µM. P14598. AID 1274. p47phox/p22phox peptide binding, fluorescence polarization, 2 h
Mcl1-Noxa inh: disrupts binding of human Mcl-1 to Noxa peptide | TR-FRET Mcl-1/Noxa peptide binding, 2 h | Q07820 | actives 1.5% (n = 220,000) | inhibition, % at 21.7 µM;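 active means compounds that cut the protein-peptide binding signal by more than 50% relative to plate controls in a single-dose test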;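 further: His-tagged Mcl-1 with rhodamine Noxa BH3 peptide and terbium anti-His antibody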
14-3-3 Bad PPI: disrupts binding of bovine 14-3-3 zeta to phospho-Bad peptide; P63103; TR-FRET 14-3-3zeta/Dy647-pBad peptide displacement, 1 h; inhibition, % at 21.7 µM; actives 0.71% (n = 220,000);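 active means inhibition above about 70%, limit read from the data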
Target sequence (P63103 whole entry, looked up): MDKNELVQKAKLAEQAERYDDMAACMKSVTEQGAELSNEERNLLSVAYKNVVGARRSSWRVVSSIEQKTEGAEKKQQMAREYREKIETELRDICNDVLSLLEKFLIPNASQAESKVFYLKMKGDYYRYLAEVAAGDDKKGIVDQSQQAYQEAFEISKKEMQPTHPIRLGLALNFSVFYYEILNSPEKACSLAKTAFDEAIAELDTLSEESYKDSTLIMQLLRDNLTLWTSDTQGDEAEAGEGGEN
Mcl1-Bid inh: disrupts binding of human Mcl-1 to Bid peptide; TR-FRET Mcl-1/Bid-Dy647 peptide binding, 1536-well; actives 0.97% (n = 220,000); inhibition, % at 21.7 µM;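 active means compounds that cut the binding signal by more than half at the single screening dose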;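 further: His-tagged Mcl-1 with europium anti-His antibody binding Bid BH3 peptide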
eIF4E-4G inh: blocks eIF4E binding to eIF4G | TR-FRET eIF4E-eIF4GI(517-606) binding, 2 h | P63073+Q04637 | AID 782 | inhibition, % at 21.7 µM | actives 0.37% (n = 220,000)
Large screens that a line does not name were inactive.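 How the source made its calls, unless noted: active means inhibition above about 30% (limit read from the data); inactive means the rest.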

Cc1ccccc1-n1c(SCC(=O)N/N=C/C=C/c2ccccc2[N+](=O)[O-])nc2ccccc2c1=O	Mcl1-Noxa inh 63
COc1ccc(CNCC(=O)Nc2ccccc2-n2cccc2)cc1	none
CC(=O)Nc1ccc(NC(=O)CN(c2cc(Cl)ccc2Cl)S(C)(=O)=O)cc1	none
Cc1cccc(N=C2NC(=O)/C(=C/C=C/c3ccco3)S2)c1	Mcl1-Noxa inh 106
N#Cc1ccccc1Cn1cc(/C=C/[N+](=O)[O-])c2ccccc21	none
CC(C)NCCOCCSc1ccc(Cl)cc1	14-3-3 Bad PPI 83
CCc1ccc(-n2cc(-c3ccc([N+](=O)[O-])cc3)[nH]c2=S)cc1	none
CCOC(=O)CCSc1cc(C)c2ccccc2n1	none
Cc1cccc(C)c1OCC(O)CN1CCN(c2ccccn2)CC1 (stereo not given)	none
CCOC(=O)c1c(C)[nH]c(C(=O)COC(=O)c2ccc(O)cc2)c1C	14-3-3 Bad PPI 82 (no result: Mcl-1 Bim block)
O=c1c(Cl)c(O)c2cccc3c4ccccc4n1c23	Mcl1-Noxa inh 65
Cn1c(=O)c2c(ncn2CCC(=O)N/N=C/c2ccncc2)n(C)c1=O	none (no result: Mcl-1 Bim block)
COc1ccc2c(c1)c1nc3ccccc3nc1n2CCn1c(=O)oc2ccccc21	none
CCOC(=O)C1(CC)CC(CSc2nc3ccccc3[nH]2)OC1=O (stereo not given)	14-3-3 Bad PPI 72
CCn1c(SCC(=O)Nc2ccc(C(C)=O)cc2)nc2nc3c(cc2c1=O)CCCC3	eIF4E-4G inh 51.4
Cc1ccc(Oc2nc3c(C)cccn3c(=O)c2/C=C(\C#N)C(N)=O)cc1	eIF4E-4G inh 41 (no result: Mcl-1 Bim block)
Cc1ccc(-c2ccc(CCC(=O)O)n2NC(=O)c2cccs2)cc1	Mcl-1 Bim block 49
CCn1c(SCC(=O)Nc2nc3ccccc3s2)nc2c(c1=O)SC(C)C2 (stereo not given)	none
CC1(C)c2cc(Cl)ccc2-n2c1cc(O)c(-c1ccccc1)c2=O	eIF4E-4G inh 70 (no result: Mcl-1 Bim block)
O=C(COC(=O)c1ccc(Cl)cc1O)NCCN1C(=O)CSC1=O	14-3-3 Bad PPI 97 (no result: Mcl-1 Bim block)
CC(C)CC(C)c1cc(N)nc2nc3ccccc3n12 (stereo not given)	none
COc1cc(/C=C2\SC(=Nc3c(C)n(C)n(-c4ccccc4)c3=O)NC2=O)ccc1O	Mcl1-Noxa inh 51
O=C(NCC1CCCO1)c1cc(S(=O)(=O)N2CCCC2)c(Cl)cc1Cl (stereo not given)	none
COc1ccc(C(=O)/C=C/C(=O)N(CC(=O)NC2CCCCC2)Cc2ccc(F)cc2)c(O)c1	p47phox inh 33
Brc1cccc(C2CC(c3ccccc3)n3nnnc3N2)c1 (stereo not given)	eIF4E-4G inh 34
N#CC(=C=[N-])c1nc2ccccc2nc1-[n+]1cccc(NC(=O)c2ccccc2)c1	p47phox inh 52.6 (no result: Mcl-1 Bim block)
Cc1ccc(NC(=O)CCn2cccc2)cc1	none
CCn1c(CCCCc2n[nH]c(=S)n2CC)n[nH]c1=S	none
CC(Oc1ccccc1F)C(=O)NCCN1CCCCC1 (stereo not given)	Mcl1-Bid inh 59.2
Nn1c(SCc2ccccc2F)nnc1-c1ccccn1	none (no result: Mcl-1 Bim block)
Cc1ncsc1CCOC(=O)c1cccnc1	Mcl1-Bid inh 54.2
NC(=O)CSc1nnc(-c2cccc(S(=O)(=O)N3CCCCC3)c2)o1	14-3-3 Bad PPI 84 (no result: Mcl-1 Bim block)
CCOC(=O)C1(Cc2cccc(OC)c2)CCN(Cc2cccc(OC)c2OC)CC1	Mcl-1 Bim block 78.0
Cc1ccc(/C=N/Nc2ccnc3cc(Cl)ccc23)c(C)c1	p47phox inh 47, Mcl1-Noxa inh 56, Mcl1-Bid inh 63
COc1ccc(/C=C2\SC(=S)N(CCC(=O)NC3=NCCS3)C2=O)cc1OC	Mcl1-Noxa inh 56
CC1CCN(C(=S)c2ccc(O)cc2)CC1	none
Cc1ccc(-n2cc(CN3CCCN(C=O)CC3)c(-c3ccc(F)cc3)n2)cc1	none
Cc1ccc(CSc2nnc(-c3ccc(S(=O)(=O)N4CCCC4)cc3)o2)cc1	none
Cc1ccccc1-c1cc(C(=O)Nc2sc(C)c(C)c2C(N)=O)c2ccccc2n1	none
O=C(CSCc1ccccc1)NCCCN1CCOCC1	Mcl1-Bid inh 97.7
COc1ccccc1/C=c1\sc2nc(-c3ccco3)nn2c1=O	Mcl1-Noxa inh 74
Cc1cc(NC(=O)CCN2C(=O)/C(=C\c3ccccc3)SC2=S)no1	Mcl1-Noxa inh 71 (no result: Mcl-1 Bim block)
CC1SC(c2ccc(F)cc2)NC1=O (stereo not given)	none
O=C(Nc1ccc(N2CCOCC2)cc1)Nc1ccc2nc(-c3ccco3)c(-c3ccco3)nc2c1	Mcl1-Noxa inh 102.1
Cn1c2ccccc2c(=O)c2c(=O)n(C3CCCCCC3)c(C3CCCCC3)nc21	p47phox inh 45, 14-3-3 Bad PPI 87, Mcl1-Bid inh 89
CC1CCC(C(C)C)C(OCC(O)CN2CCOCC2)C1 (stereo not given)	none
COc1ccc(OC)c(NC(=S)N(CCc2c(C)[nH]c3ccccc23)Cc2cccs2)c1	none
CC(C)N(Cc1nc(-c2ccccc2)no1)C(=O)COc1ccccc1	eIF4E-4G inh 62
O=C(Cn1c(O)c(/C=C2\C=Nc3ccccc32)sc1=O)N1CCOCC1	none
COC(=O)c1cc(N=Nc2sc(N)nc2C)cc(C(=O)OC)c1	Mcl1-Noxa inh 52.8 (no result: Mcl-1 Bim block)
CN(C)CCNC(C(=O)Nc1cccc(C(F)(F)F)c1)c1ccccc1 (stereo not given)	none
COc1ccc(OC)c(NC(=S)N(CCc2c(C)[nH]c3ccc(C)cc23)Cc2cccs2)c1	Mcl1-Bid inh 85
O=[N+]([O-])c1ccccc1/C=C/C=N/Nc1ccc(S(=O)(=O)Nc2ccc(Cl)cc2)cc1[N+](=O)[O-]	none
CCOC(=O)CNC(=O)C1CCCc2c1[nH]c1ccc(Cl)cc21 (stereo not given)	none
COC(=O)c1ccc(/C=C(\C#N)c2nc3ccccc3s2)cc1	Mcl1-Noxa inh 59, Mcl1-Bid inh 59
O=C1N/C(=C\c2nc3ccccc3s2)c2ccccc21	none (no result: Mcl-1 Bim block)
NC(=O)C1CCCN(Cc2ccc(Cl)cc2)C1 (stereo not given)	14-3-3 Bad PPI 72
COc1cc(/C=C2\SC(=S)N(CC(=O)Nc3ccc(O)cc3)C2=O)cc(OC)c1OC	Mcl1-Noxa inh 77
O=C(CSc1nnc(-c2ccccc2)c(-c2ccccc2)n1)NCc1ccco1	none
COc1ccc(CSc2nc3ccccc3c(=O)n2CCCN2CCOCC2)cc1F	none
CC(C)C1Nc2c(O)cc(Cl)c([N+](=O)[O-])c2C2C=CCC21 (stereo not given)	none
CC(C)(C)n1nnnc1C(c1cccnc1)N1CCN(c2cccc(C(F)(F)F)c2)CC1 (stereo not given)	Mcl1-Bid inh 58
CC1CC(=O)c2c(cc3c(-c4c(O)cc(O)c5c(O)c6c(cc45)OC(C)CC6=O)c(O)cc(O)c3c2O)O1 (stereo not given)	Mcl1-Noxa inh 93
N=c1c(C(=O)NCc2ccco2)cc2c(=O)n3ccccc3nc2n1Cc1ccccc1	none
